Conditions in all cases: concentration: 10 µM; 24 h
Assay [1] deals with HCC1569. The assay can be described thus: cell number relative to DMSO (% of DMSO); higher = more cells (less growth inhibition / toxicity). The essentials: (§1)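 Compounds were applied at 10 µM for 24 h at 37 °C, in triplicate, to HCC1569 and TDF cells. The cells were then fixed and stained for H1.0, and nuclei were counterstained with DAPI. Nuclear H1.0 intensity or cell number is reported relative to the plate control as a percent, taking the median of replicates. Smoothing for positional effects was applied to HCC1569 values only.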

For assay [2], the system named is TDF. Described as above. The essentials:
as §1

In assay [3] the test system is TDF. As to the kind of experiment: H1.0 immunofluorescence intensity relative to DMSO (% of DMSO); higher = stronger H1.0 induction, active = 120 or more. Summed up:
as §1

In assay [4] the test system is HCC1569. As to the kind of experiment: H1.0 immunofluorescence intensity relative to DMSO (% of DMSO); higher = stronger H1.0 induction, active = 140 or more. The essentials: as §1

The structures appear in SMILES notation. ± gives the standard deviation of the averaged measurements.
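Throughout, for H1.0 immunofluorescence intensity relative to DMSO: TDF is a line of transformed human dermal fibroblasts of mesenchymal origin.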
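Throughout, for cell number relative to DMSO: TDF denotes transformed human dermal fibroblasts of mesenchymal origin.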

As to `Cl.c1ccc2nc(C3=NCCN3)ccc2c1` [BU224 hydrochloride], the cell number was 101 in the assay on HCC1569 [1] and 110 in the assay with TDF [2]. Also, the values for the H1.0 immunofluorescence intensity in the assay on TDF [3] and with HCC1569 [4] were 95 (inactive) and 100 (inactive), respectively.
For `Br.COc1ccccc1N1CCN(CCCCN2C(=O)c3ccccc3C2=O)CC1` [NAN-190 hydrobromide], in that order: 104, 102, 90.9 (inactive) and 100 (inactive).
For `COc1ccc(C2CNC(=O)C2)cc1OC1CCCC1` (stereo unspecified) [Rolipram], in that order: 101 ± 1.8, 108 ± 4.6, 91.5 (inactive) and 110 (inactive).
For `O=C(Nc1cccc(Nc2ncc(Br)c(NCCc3cnc[nH]3)n2)c1)N1CCCC1`, in that order: 51.2, 33.8, 113 (inactive) and 109 (inactive).
In the case of `COc1nc(C)nc(Cl)c1NC1=NCCN1.Cl` [Moxonidine hydrochloride], the cell number in the assay on HCC1569 [1] and in the assay with TDF [2] was 102 each time. Also, the H1.0 immunofluorescence intensity is 92 (inactive) with TDF [3] and 90.3 (inactive) in the assay with HCC1569 [4].
As for `COc1cc2c(N3CCN(C(=O)Nc4ccc(OC(C)C)cc4)CC3)ncnc2cc1OCCCN1CCCCC1` [Tandutinib], the results for the cell number in the assay with HCC1569 [1] and with TDF [2] were 101 and 100, respectively. Further, the H1.0 immunofluorescence intensity in the assay with TDF [3] is 97.9 (inactive); in the assay with HCC1569 [4], 99.5 (inactive).
For `CC1(C)C2CCC1(C(=O)O)C(=O)C2` (stereo unspecified) [Ketopinic acid] the same measures were 103, 102, 99.7 (inactive) and 88.3 (inactive).
For `CCCC[C@@H](C=O)NC(=O)[C@H](CC(C)C)NC(=O)[C@H](CC(C)C)NC(C)=O` the same measures were 47.1, 32.2, 160 (active) and 150 (active).
For `CC(O)C(CO)NC(=O)C1CSSCC(NC(=O)C(N)Cc2ccccc2)C(=O)NC(Cc2ccccc2)C(=O)NC(Cc2c[nH]c3ccccc23)C(=O)NC(CCCCN)C(=O)NC(C(C)O)C(=O)N1` (stereo unspecified) [Octreotide] the same measures were 106, 98.5, 103 (inactive) and 98.9 (inactive).

Values taken from the supplement of paper PMC7156485.
